Measured values taken from PubChem BioAssay AID431 (Sanford-Burnham Center for Chemical Genomics, 2006).
Out of some 63,000 compounds screened, about 1,100 (1.7%) were called active.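 How the source made its calls: active means compounds whose percent cytotoxicity in the single-dose primary screen, scaled between solvent and toxic-drug controls, exceeds 50; inactive means the rest.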 Many of the other results were omitted from the sample, so actives are more common in it than they were. Potency and affinity values are given separately.

Experiment: cytotoxicity in KRAS-transformed pancreatic duct cells, primary screen, cell-based, fluorescence, HTS (AID 431);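 further: 0% = DMSO solvent wells and 100% = doxorubicin-treated wells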
Conditions: HPDE-C7K KRASV12 cells, Alamar Blue viability, 48 h; at 10 µM; hits give high values

Row | SMILES | cytotoxicity
1 | COC(=O)c1ccc(CN2C(=O)NC3(CCCCC3C)C2=O)o1 (stereo not drawn) | 3.4% (inactive)
2 | Cc1cccnc1Nc1nc(-c2ccc(O)cc2O)cs1 | 78% (active)
3 | COc1ccc(-c2cc(C(F)(F)F)nc(N3CCCCC3)n2)cc1OC | -2.6% (inactive)
4 | COc1ccc2cc(CN(CCc3ccccc3)Cc3nnnn3Cc3ccco3)c(=O)[nH]c2c1 | 33.5% (inactive)
5 | Cn1nc(CC(=O)Nc2cccc3ncccc23)c2ccccc2c1=O | -4.3% (inactive)
6 | CN(C)c1ccc(-c2nn3c(-c4ccc(Cl)cc4Cl)nnc3s2)cc1 | 50.5% (active)
7 | CN(C)CC(=O)Nc1cc(C(F)(F)F)ccc1Cl | -7.9% (inactive)
8 | Cc1ccc(C)c(OCC(=O)Nc2cc(C)on2)c1 | 4.9% (inactive)
9 | c1ccc(-c2nc(NCCCN3CCOCC3)c3ccccc3n2)cc1 | 5.9% (inactive)
10 | O=C(Nc1nnc(-c2cccs2)o1)c1cccc(F)c1 | 21.9% (inactive)
11 | O=C1c2ccccc2C(=O)N1CCc1nc(-c2cccnc2)no1 | -7.3% (inactive)
12 | O=C(Nc1cnn(Cc2ccc(Cl)cc2)c1)c1cnccn1 | -2.7% (inactive)
13 | Cc1ccc(S(=O)(=O)C(C#N)c2nc3ccccc3nc2N2CCCCC2)cc1 (stereo not drawn) | 0.6% (inactive)
14 | CCOc1ccc(C(=O)N2CCc3cc(OC)c(OC)cc3C2)cc1OCC | 45.5% (inactive)
15 | Cc1cccc(C)c1N(CC(=O)Nc1cccc(N(C)S(C)(=O)=O)c1)S(C)(=O)=O | -7.3% (inactive)
16 | CCOC(=O)c1c(C)oc2c1c(C=NCc1ccccn1)c(O)c1ccccc12 | 99.2% (active)
17 | COc1ccc2c(C)nc(Nc3nc(C)cc(C)n3)nc2c1 | -1% (inactive)
18 | O=C(OCN1C(=O)c2ccccc2C1=O)c1ccccc1 | 2.9% (inactive)
19 | Fc1ccccc1-c1nc(NCCCN2CCOCC2)c2ccccc2n1 | 11.7% (inactive)
20 | COc1ccc(N2CC(O)=C(c3nc4ccccc4s3)C2=N)c(OC)c1 | 11.5% (inactive)

Row | SMILES | cytotoxicity
21 | CCCc1cc(C(=O)Nc2ccc(C)cc2)no1 | -1.5% (inactive)
22 | CCOc1cccc(OCCOCCN2CCCC2)c1 | -6.3% (inactive)
23 | Cc1ccccc1NC(=O)N1C2CCCC1CC(NC(=O)C1CC1)C2 (stereo not drawn) | 54.6% (active)
24 | CC1Cn2c(nnc2-c2cccc(Cl)c2)S1 (stereo not drawn) | 3.6% (inactive)
25 | CN1CCN(CCCN2c3ccccc3Sc3ccc(Cl)cc32)CC1 | 82.7% (active)
26 | Cc1cc(NCCCN2CCOCC2)n2ncc(-c3ccc(Cl)cc3)c2n1 | 23.7% (inactive)
27 | Cc1c(NC(=O)OCCSc2nc(N(C)C)nc(N(C)C)n2)sc(=S)n1C | 66% (active)
28 | O=C(Cn1ncc2c1-c1ccccc1OC2)N(Cc1ccco1)C1CCCCC1 | 2.4% (inactive)
29 | CC(C)(C)SCCNC(=O)COc1ccc(Cl)cc1 | 7.6% (inactive)
30 | O=C(Nc1ccc(N2CCOCC2)cc1)Nc1ccc2nc(-c3ccco3)c(-c3ccco3)nc2c1 | 80.3% (active)
31 | CCCC(C(=O)NCc1ccc(OC)cc1)N(Cc1ccco1)C(=O)c1snc(C(N)=O)c1N (stereo not drawn) | -4% (inactive)
32 | CCOC(=O)Cc1cc(=O)[nH]c(Nc2nc3ccccc3o2)n1 | -12.3% (inactive)
33 | COc1ccc2cc(CN(Cc3ccco3)C(c3nnnn3C3CCCCC3)C(C)C)c(=O)[nH]c2c1 (stereo not drawn) | 1.3% (inactive)
34 | C1CCN(c2nc(N3CCCCC3)nc(N3CCNCC3)n2)CC1 | 11.6% (inactive)
35 | COc1cc(S(=O)(=O)N(Cc2cccnc2)Cc2ccco2)ccc1-n1cnnn1 | 6.5% (inactive)
36 | CCOc1cc2c(C#N)c(N3CCOCC3)nc(N)c2c(N)n1 | 22.5% (inactive)
37 | O=C(CSc1ncnc2sc3c(c12)CCCCC3)NCc1ccco1 | 1.1% (inactive)
38 | CCOc1ccccc1NC(=O)CN(c1cc(C)cc(C)c1)S(=O)(=O)c1c(C)noc1C | -9.2% (inactive)
39 | O=C(NCc1ccccc1Cl)C1CCN(S(=O)(=O)N2CCCCC2)CC1 | -3.6% (inactive)
40 | COc1ccc(NC2C=CS(=O)(=O)C2)c(OC)c1 (stereo not drawn) | 4.8% (inactive)

Row | SMILES | cytotoxicity
41 | CCSc1nnc(NC(=O)c2ccc(C)o2)s1 | -3.8% (inactive)
42 | COc1ccc(-c2ccc(-c3noc(-c4ccco4)n3)c(OC)n2)cc1 | 9.8% (inactive)
43 | O=C(COC(=O)C(O)c1ccccc1)c1ccc2c(c1)OCCO2 (stereo not drawn) | -14.7% (inactive)
44 | Cn1cccc1C(C(=O)NC1CCCCC1)N(C(=O)Cc1cccs1)C1CC1 (stereo not drawn) | -22.4% (inactive)
45 | O=C(C1CCCN(S(=O)(=O)c2ccc(Br)s2)C1)N1CCCCCC1 (stereo not drawn) | -15.2% (inactive)
46 | CCCCOC(=O)c1ccc(NC(C)=O)cc1 | -20.2% (inactive)
47 | CCSc1nnc(-c2ccc(S(=O)(=O)N3CCOCC3)cc2)n1CC1CCCO1 (stereo not drawn) | 14% (inactive)
48 | Cc1noc(C)c1COC(=O)CCc1nc2ccccc2s1 | -2.7% (inactive)
49 | Cc1cc(C(=O)CSc2nnc(Nc3ccccc3)s2)c(C)n1CC1CCCO1 (stereo not drawn) | 1.1% (inactive)
50 | COc1ccc(NS(=O)(=O)c2ccc(O)c(C(=O)OCC(=O)N3CC(C)OC(C)C3)c2)cc1 (stereo not drawn) | 11.2% (inactive)
51 | CCn1c2ccccc2c2nnc(SCC(=O)NC(CC(C)C)C(=O)OC)nc21 (stereo not drawn) | 2.3% (inactive)
52 | CCCCn1c(-c2cc(Cl)ccc2OC)n[nH]c1=S | -11.5% (inactive)
53 | Cc1cc(C(=O)N2CCN(c3cccc(Cl)c3)CC2)c(C)o1 | 62.7% (active)
54 | Cc1c(NC(=O)c2ccc(=O)oc2)c(=O)n(-c2ccccc2)n1C | -10.4% (inactive)
55 | Cc1cc2cc(CN(Cc3ccc4c(c3)OCO4)Cc3nnnn3C3CCCC3)c(=O)[nH]c2cc1C | 2.4% (inactive)
56 | Cn1c(=O)n(-c2ccccc2)c(=O)c2c3c(sc21)COC(C)(C)C3 | -13.9% (inactive)
57 | CCOC(=O)c1ccc(NC(=O)CCc2ccc(CC)o2)cc1 | 8.4% (inactive)
58 | CC1CCN(c2nnc(N3CCC(C)CC3)c3ccccc23)CC1 | -2.9% (inactive)
